A selection: hits, their analogues and other compounds. The true share with any hit is near 10%.
Lamin A splicing = LMNA splicing modulation. HeLa LMNA splicing GFP/RFP minigene ratio, 48 h. Potency, µM (highest dose often 46.1 µM), for the others: at the top dose ratio change, negative = inhibition, hits mostly inhibitors. actives 0.01% (n = 200,000). AID 1487; active means well fitted inhibition curve with a large enough effect in the signal ratio, with a control signal flat, not every such curve was filed as active; inconclusive means small, poorly fitted or top-dose-only effect, or effect the other way, or a change in a side signal; the % refers to the signal ratio; further: potency means the concentration at half of the fitted maximal effect
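S3 HeLa stable clones carrying a lamin A-EGFP splicing minigene plus DsRed2 were seeded at 600 cells/well in Opti-MEM with 2% FBS, pin-dosed and incubated 48 h at 37°C. Acumen cytometry (488 nm) gave the GFP/RFP total-intensity ratio.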
12-hLO inh = blocks human 12-lipoxygenase activity | P18054 | purified 12-hLO, xylenol orange hydroperoxide absorbance | Potency, µM (series often up to 57.1 µM), inactives show at the top dose activity change, negative = inhibition, actives largely listed as inhibitors | actives 0.12% (n = 150,000) | AID 1452; active means well fitted inhibition curve with a large enough effect; inconclusive means small, poorly fitted or top-dose-only effect; further: potency means the concentration at half of the fitted maximal effect; nearly all actives have a fitted effect of over 55% in size
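Hydroperoxide output read as Fe(III)-xylenol orange absorbance, 573-to-405 nm ratio, after 30 min reaction with 40 uM arachidonic acid. Enzyme: 150 nM purified human 12hLO, 15 min compound preincubation; 25 mM Hepes pH 7.0, room temperature.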
PNC inhibitor = blocks assembly of the perinucleolar compartment; PC3M PTB-GFP, PNC prevalence imaging, 16 h; stronger effect = lower value; activity change (PNC), negative = inhibition, % at 10 µM; actives 3.1% (n = 140,000);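 active means readout at or below -70, meaning at least 70% loss of cells showing the perinucleolar compartment, a nuclear body marking cancer cells; inconclusive means readout between -30 and a set limit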;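 further: plate controls were DMSO wells for no effect and camptothecin positive control wells for full effect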
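PC3M cells stably expressing PTB-GFP, 750–1000 cells/well, treated 16 h at 37 °C with compound (23 nl of library stock), in duplicate. After paraformaldehyde fixation and Hoechst stain, imaged at 20x; PNC prevalence scored by image analysis.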
HPGD block = HPGD (human) dehydrogenase inhibition; purified HPGD, NADH fluorescence kinetic, PGE2 substrate; Potency, µM, inactives show at the highest dose activity change, negative = inhibition, most hits filed as inhibitors; actives 4.3% (n = 150,000); AID 894; further: potency means the concentration at half of the fitted maximal effect
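20 nM HPGD preincubated 15 min at room temperature with compound in 50 mM Tris-HCl pH 8, 0.01% Tween 20. Started with 1 mM NAD+ and 30 uM prostaglandin E2; NADH fluorescence (360/450 nm) read 5 times over 30-s intervals, last minus first.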
ALDH1A1 block = inhibitors of human aldehyde dehydrogenase 1A1 | Purified ALDH1A1, NADH fluorescence, propionaldehyde substrate | Potency, µM (doses to about 75.3 µM), for inactives: top-dose activity, negative = inhibition, hits mostly inhibitors | actives 7.3% (n = 220,000) | P00352;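 further: potency means the concentration at half of the fitted maximal effect; plate controls were no enzyme wells and a reference inhibitor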
Target sequence (P00352 whole entry, looked up): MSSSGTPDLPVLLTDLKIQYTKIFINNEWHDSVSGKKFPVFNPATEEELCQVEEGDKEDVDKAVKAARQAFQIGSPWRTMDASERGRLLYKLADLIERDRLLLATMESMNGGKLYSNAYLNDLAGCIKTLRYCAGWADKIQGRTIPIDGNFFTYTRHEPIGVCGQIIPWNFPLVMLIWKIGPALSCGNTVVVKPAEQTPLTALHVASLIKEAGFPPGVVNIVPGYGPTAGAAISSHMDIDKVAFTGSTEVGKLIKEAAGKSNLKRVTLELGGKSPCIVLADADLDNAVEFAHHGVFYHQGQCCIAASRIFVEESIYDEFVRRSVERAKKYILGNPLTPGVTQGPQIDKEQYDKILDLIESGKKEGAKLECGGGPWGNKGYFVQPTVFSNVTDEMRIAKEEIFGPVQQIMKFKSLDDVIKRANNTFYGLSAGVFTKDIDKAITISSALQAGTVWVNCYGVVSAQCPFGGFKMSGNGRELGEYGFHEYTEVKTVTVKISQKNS
An asterisk follows results filed as active; ? = inconclusive; . = no result shown; ! = a repeat was not active; [ ] = remark or other dose. Unless noted, the call rests on the fitted dose curve; in most records, active means well fitted inhibition curve with a large enough effect (not every such curve was filed as active); inconclusive means small, poorly fitted or top-dose-only effect, or another doubt; inactive means no such curve, though single readings can be large or run the other way. Unless noted, on the % scale 0 is the no-effect control and ±100 the full control effect.

SMILES	Lamin A splicing	12-hLO inh	PNC inhibitor	HPGD block	ALDH1A1 block
Cc1ccccc1-n1c(C)cc(/C=C2/C(=O)NC(=O)N(Cc3ccco3)C2=O)c1C	-3%	-4%	23	-18%	3.5µM*
CCN(CC)CCCN=Cc1c(O)n(Cc2ccc(F)cc2)c(=O)[nH]c1=O	?	4%	-8	-12%	11%
ClC(Cl)(Cl)C(Cl)(Cl)Cl	.	-4%	.	-9%	9%
O=C1/C(=C\c2cc3c(cc2Cl)OCO3)N2CCC1CC2	-13%	15%	20	28µM*	-10%
COc1ccc(NC(=O)N2CCC3(CC2)OCCO3)cc1	5%[46 µM]	.	.	.	10%
Cc1cc(C=C2C(=O)N(C)C(=O)N(C)C2=O)c(C)n1-c1ccccc1	18%[46 µM]	.	.	.	?
CCOC(=O)c1c(-n2c(C)cc(/C=C3\C(=O)NC(=O)N(C)C3=O)c2C)sc2c1CCCC2	?	-6%	79	?	0%
CC(C)(C)n1cccc1/C=C1\C(=O)NC(=O)N(c2ccccc2)C1=O	0%	3%	-10	2%	1.4µM*
Cc1c(N=Cc2c(O)n(CCc3ccc(F)cc3)c(=O)[nH]c2=O)c(=O)n(-c2ccccc2)n1C	10%	-11%	?	?	?
COc1ccc(N2C(=O)/C(=C/c3cc(C)n(-c4ccc(C)cn4)c3C)C(=O)NC2=S)c(OC)c1	-24%[46 µM]	.	.	.	?
CCC(C)N1C(=O)/C(=C\c2ccc(N3CCCCCC3)cc2)C(=O)NC1=S (stereo unspecified)	-6%	-8%	-12	20µM*	0.13µM*
COc1ccc(C(=O)C2CCCN(C3CSCCSC3)C2)c(C)c1 (stereo unspecified)	-20%[46 µM]	.	.	.	14µM*
C=CCN1C(=O)NC(=O)/C(=C/c2ccc(OC)c(CSc3ccccn3)c2)C1=O	1%	4%	83	28µM*	13µM*
O=C(c1cc2ccccn2n1)N1CCC2(CC1)OCCO2	5%	1%	?	-11%	?
O=NN(CCCl)C(=O)NCCCl	-18%	3%	.	-4%	3.2µM*!
Cc1ccccc1-n1c(O)c(/C=N/Nc2nc3c(c(=O)n(C)c(=O)n3C)n2C)c(=O)[nH]c1=S	1%	-13%	25	-19%	13µM*
Cc1ccc(-n2c(C)cc(/C=C3/C(=O)NC(=O)N(Cc4ccco4)C3=O)c2C)cc1	-2%	-4%	13	?	14µM*
CC(=O)C1CCC2C3CCC4=CC(=O)CC[C@@]4(C)C3CC[C@]12C (stereo partly specified)	.	-4%	.	-2%	?
CCCCNC(=O)Oc1cc(CCl)on1	-6%[9.22 µM]	.	.	.	13µM*
O=C(O)Cc1ccccc1	.	1%[0.00818 µM]	.	-1%	-5%
CCCCCCn1c(O)c(C=NCCN2CCOCC2)c(=O)[nH]c1=O	-11%	1%	-114*	-6%	3%
CCc1nc2ccccc2c(=O)n1-c1ccccc1[N+](=O)[O-]	-9%	0%	31	-9%	?
Cc1ccc(N2C(=O)NC(=O)/C(=C/c3ccc(OC(=O)c4cccs4)cc3)C2=O)cc1	9%	-8%	57	28µM*	?
O=C1c2ccccc2C(=O)N1SC1CCCCC1	-4%	?	51	2.2µM*	1.4µM*
C/C(CC(=O)N1CCN(C=O)CC1)=N\NC(=O)c1cccc([N+](=O)[O-])c1	.	.	.	.	25µM*
SMILES	Lamin A splicing	12-hLO inh	PNC inhibitor	HPGD block	ALDH1A1 block
c1ccc(CCN2CCCCCC2)nc1	.	-1%[11.4 µM]	.	-14%	13%[13.5 µM]
C[C@@H]1O[C@@H](O[C@H]2C[C@@H](O)[C@]3(CO)[C@@H]4[C@@H](O)C[C@]5(C)[C@H](C6=CC(=O)OC6)CC[C@@]5(O)[C@H]4CC[C@@]3(O)C2)[C@H](O)[C@H](O)[C@@H]1O	.	-3%	.	.	.
COCCN1C(=O)NC(=O)/C(=C\c2ccc(Br)cc2)C1=O	10%[46 µM]	.	.	.	?
N=C(N)c1ccc(-c2ccc(-c3ccc(C(=N)N)cc3)o2)cc1	.	-1%[11.4 µM]	.	?	?
CCOC(=O)c1c(C)n(Cc2ccco2)c2ccc(OC)cc12	-9%	-13%	-2	-7%	-8%
CN1CCN(c2ccc(S(C)(=O)=O)cc2[N+](=O)[O-])CC1	-9%	-2%	48	-13%	6%
COc1ccc(C(=O)C2CCCN(C3CSCCSC3)C2)c(OC)c1 (stereo unspecified)	-19%[46 µM]	.	.	.	14µM*
CC1(C)CC(=O)C(C=NCCN2CCN(C(=O)Cc3ccc(F)cc3)CC2)=C(O)C1	-3%	-11%	23	-15%	18µM*
BrCC(Br)(Br)Br	.	-2%	.	-13%	2µM*
C=CCN1CC[C@]23c4c5ccc(O)c4O[C@@H]2/C(=N/NC(=O)c2ccccc2)CC[C@@]3(O)[C@H]1C5	.	-5%	.	.	.
COC(=O)c1c(C)n(Cc2ccco2)c2ccc(O)cc12	?	-11%	0	-24%	20µM*
Cc1cccc(N2C(=O)NC(=O)/C(=C\c3cccn3-c3ccc(Cl)cc3)C2=O)c1	?	-3%	82	?	-3%
ClCCCCl	.	-2%	.	-5%	17%
O=C(N1CCOCC1)C1(c2ccccc2)CCNCC1	.	2%[11.4 µM]	.	1%	12%[13.5 µM]
CCCCCCCCCCCCC/C=C/[C@@H](O)[C@@H](N)COP(=O)(O)O	.	-1%[0.00818 µM]	.	-3%	16%
CCOC(=O)c1ccc(NC(=O)c2c(O)[nH]c(=O)[nH]c2=O)cc1	?	2%	?	14µM*	?
Clc1ccc(C(c2ccc(Cl)cc2)C(Cl)Cl)cc1	.	-5%	.	-11%	1%
CN1/C(=C\C=C\C2=[N+](C)c3ccc4ccccc4c3C2(C)C)C(C)(C)c2ccccc21	?	1%	1	-2%	20µM*
O=c1[nH]c(=S)n(-c2ccc(Cl)cc2)c(O)c1/C=N/N1CCOCC1	.	.	.	.	-15%
C=C(c1ccccc1)P(=O)(O)O	-2%	-2%	-113*	-4%	13%
CCOC(=O)c1ccc(N=Cc2c(O)n(-c3ccccc3F)c(=S)[nH]c2=O)cc1	25%	-2%	3	-7%	-7%
O=C(O)C[C@H]1OCC=C2CN3CC[C@]45c6ccccc6N[C@@H]4[C@H]1[C@H]2C[C@H]35	.	2%[11.4 µM]	.	-7%	-8%[13.5 µM]
C=CCN1C(=O)/C(=C/c2cc(C)n(-c3cccnc3)c2C)C(=O)NC1=S	5%	-13%	39	10µM*	?
COc1ccccc1/C=C1/C(=N/O)C2CCN1CC2	19%	-3%	24	-26%	16µM*
O=C1CC(c2ccccc2)CC(O)=C1C=NCCN1CCN(C(=O)Cc2ccccc2)CC1 (stereo unspecified)	-1%	-2%	36	-7%	-7%
O=C(O)CNC(=O)c1ccc([As](=O)(O)O)cc1	.	2%[11.4 µM]	.	-5%	4%[13.5 µM]
CC[C@@H]1CN2CCc3cc(OC)c(OC)cc3[C@H]2C[C@@H]1C[C@H]1NCCc2cc(OC)c(OC)cc21	?	5%[25.6 µM]	.	-6%	8%[20.9 µM]
Cc1cc(C)cc(N2C(=O)NC(=O)/C(=C/c3cccn3-c3ccc(Cl)cc3)C2=O)c1	?	-3%	10	4µM*	9%
